Bioassay records (PubChem)
Rows were chosen to be rich in hits. Some 10% of all compounds tested hit in one or more screens of this group.
GLS inh: inhibitors of human glutaminase (GLS); GLS enzymatic activity, qHTS titration; Potency, µM (top dose mostly 45.5 µM), hits mostly inhibitors; 0.21% of 410,000 active
Target sequence (O94925 whole entry, looked up): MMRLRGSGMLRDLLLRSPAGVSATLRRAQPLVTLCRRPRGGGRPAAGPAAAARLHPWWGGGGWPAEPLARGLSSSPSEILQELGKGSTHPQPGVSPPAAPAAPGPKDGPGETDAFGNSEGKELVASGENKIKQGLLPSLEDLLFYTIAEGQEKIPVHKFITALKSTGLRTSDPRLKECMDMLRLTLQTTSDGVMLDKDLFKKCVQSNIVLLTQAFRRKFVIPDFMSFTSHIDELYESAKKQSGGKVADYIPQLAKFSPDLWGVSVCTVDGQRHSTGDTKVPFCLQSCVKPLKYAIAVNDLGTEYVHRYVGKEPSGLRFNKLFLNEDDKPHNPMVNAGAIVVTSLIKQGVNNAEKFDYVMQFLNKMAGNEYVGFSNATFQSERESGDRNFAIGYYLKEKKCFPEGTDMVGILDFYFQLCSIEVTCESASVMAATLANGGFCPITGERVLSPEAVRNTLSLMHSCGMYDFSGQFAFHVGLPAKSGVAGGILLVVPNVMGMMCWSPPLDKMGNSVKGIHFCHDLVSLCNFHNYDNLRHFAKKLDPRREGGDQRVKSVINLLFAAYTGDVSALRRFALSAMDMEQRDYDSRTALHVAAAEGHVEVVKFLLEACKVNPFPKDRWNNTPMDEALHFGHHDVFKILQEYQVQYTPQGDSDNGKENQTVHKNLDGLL
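Two-point fluorescence kinetic (t0, 30 min RT) for hKGA; glutamate detected via glutamate oxidase–HRP–Amplex Red. Substrate: 1 mM L-glutamine solution; buffer 45 mM KH2PO4, pH 8.2.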
L3MBTL1 inh: L3MBTL1 (human) inhibition; Q9Y468; AlphaScreen L3MBTL1–H3K9me1 peptide binding; Potency, µM (doses to about 57.1 µM), actives largely listed as inhibitors; 0.66% of 230,000 active; AID 485360; further: nearly all actives have a fitted effect of over 60% in size
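AlphaScreen assay: L3MBTL1 (50 nM final) was preincubated 30 min at room temperature with biotinylated H3(1-15)K9me1 peptide (75 nM final), then 30 min with library compounds; streptavidin donor and nickel chelate acceptor beads (10 ug/mL final) added, 30 min dark.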
HP1b binding inh: inhibitors of HP1-beta chromodomain binding to methylated histone tails. P83916. Potency, µM (series often up to 114 µM), most hits filed as inhibitors. AlphaScreen HP1-beta / biotin-H3K9me3 peptide binding. 0.56% of 390,000 active; further: nearly all actives have a fitted effect of over 70% in size
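AlphaScreen: HP1-beta (50 nM) preformed 30 min with biotin-H3(1-18)K9me3 peptide (50 nM) in PBS pH 7.4, 0.01% Tween-20. Compound added for 30 min at RT, then streptavidin donor/nickel chelate acceptor beads (10 ug/mL) for 30 min.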
G9a inh: blocks human histone lysine methyltransferase G9a; Q96KQ7; Potency, µM (titrated, usually from 102 µM), actives largely listed as inhibitors; 8.8% of 350,000 active; G9a H3K9 monomethylation, AlphaScreen, 2 h; further: nearly all actives have a fitted effect of over 75% in size
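AlphaScreen detection with an anti-monomethyl H3K9 antibody quantified product after a 2 h room-temperature reaction containing 500 nM biotinylated H3K9 peptide, 20 µM SAM and 20 nM enzyme, which had been preincubated 15 min with compound.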
BAZ2B inh: inhibitors of human BAZ2B bromodomain; Potency, µM (titrated, usually from 114 µM), usual class: inhibitors; Q9UIF8; 4.4% of 360,000 active; AlphaScreen BAZ2B-H3K14Ac peptide displacement; AID 504333; further: nearly all actives have a fitted effect of over 60% in size
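Inhibition is scored as reduced AlphaScreen emission. The BAZ2B/b-H3(5-23)K14Ac complex (50 nM each) in PBS pH 7.4, 0.01% Tween-20 meets compound (up to 110 uM) for 30 min at RT before bead addition.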
JMJD2A Tudor: JMJD2A Tudor domain (human) inhibition. O75164. AlphaScreen JMJD2A-Tudor / H3K4me3 peptide binding. Potency, µM (top dose mostly 114 µM), usual class: inhibitors. 4.4% of 390,000 active. AID 504339; further: nearly all actives have a fitted effect of over 50% in size
Numbers stand for hits; n = inactive; u = inconclusive; x = no result shown; ! = a repeat was not active; [ ] = remark or other dose. The call rests on the fitted dose curve; in most records, active means well fitted curve in the direction sought with a large enough effect; inconclusive means small, poorly fitted or top-dose-only effect, or another doubt; inactive means no such curve, though single readings can be large; an effect the other way counts as inactive or inconclusive.

SMILES	GLS inh	L3MBTL1 inh	HP1b binding inh	G9a inh	BAZ2B inh	JMJD2A Tudor
COC(=O)c1ccc(OCCCCN2CC(C)OC(C)C2)cc1 (stereo not given)	n	n	u	2.8µM	79µM	11µM
O=C(CSc1nnc(NC(=O)C2CC(=O)N(c3ccccc3)C2)s1)NCc1ccco1 (stereo not given)	n	x	n	u	n	u
Cc1cccc(C(=O)N/C(=C/c2ccco2)C(=O)N2CCCCCC2)c1	n	x	n	40µM	n	n
O=C1c2ccccc2C(=O)c2c1cccc2N1CCOCC1	n	u	40µM	x	16µM	35µM
CC(=O)c1ccc(NC(=O)CSc2nc(-c3cccc(F)c3)nc3c2c(=O)n(C)c(=O)n3C)cc1	n	x	n	n	n	n
CC1(C)CC(=O)C(N=Nc2ccc(S(=O)(=O)N3CCOCC3)cc2)=C(O)C1	n	n	n	n	n	35µM
O=C(Nc1nnc(SCC(=O)N2CCCCC2)s1)c1cccs1	n	n	n	8.91µM	n	u
Cc1cc(N2O[C@H]3C=C[C@@H]2C3)no1	n	n	n	x	x	79µM
COc1cccc(N2C(=O)C(CC(=O)Nc3ccc(Cl)cc3)N(Cc3ccc4c(c3)OCO4)C2=O)c1 (stereo not given)	n	x	n	n	n	n
COc1ccccc1CN1CCCC(CN(CCN(C)C)C(=O)C2CCCC2)C1 (stereo not given)	n	n	n	n	n	n
c1coc(-c2ncc[nH]2)c1	n	n	n	u	u	n
O=C1c2c(O)cc(O)cc2O[C@@]12c1c(cc(O)c3c1O[C@H](c1ccc(O)cc1)[C@@H](O)C3)O[C@@H]2c1ccc(O)cc1	n	n	n	50µM	u	n
COc1c(C)cc(S(=O)(=O)NCCc2c(C)[nH]c3ccccc23)c(C)c1C	n	x	n	u	40µM	u
[N-]=[N+]=Nc1ccc(C(=O)CSC[C@H](NC(=O)CC[C@H](N)C(=O)O)C(=O)NCC(=O)O)cc1	x	x	x	32µM!	x	x
CC(C)CN1CCC(=O)N(C(CSc2ccc(Br)cc2)Cc2ccccc2)CC1 (stereo not given)	x	x	n	x	x	n
COc1cc(OC)c2ccc(=O)oc2c1C(CCN1CCCC(C)C1)c1ccc(N(C)C)cc1 (stereo not given)	n	x	n	u	u	35µM
COc1cccc(-c2ccc3c(N)c(C(=O)NCc4ccc(Cl)cc4)sc3n2)c1	n	x	n	n	n	n
CCCCOc1ccccc1C1CC(=O)Nc2ccc3ccccc3c21 (stereo not given)	n	x	n	n	u	n
CSc1cccc(NC(=O)/C=C/c2ccco2)c1	n	x	n	28µM	u	n
Cc1ccc(Cn2c(=O)c3cccnc3n(Cc3ccc(F)cc3)c2=O)cc1	n	x	n	n	n	n
O=C(Nc1ccc(F)cc1)Nc1ccc2snnc2c1	n	x	n	n	n	n
Cc1ccccc1OCc1nc(C#N)c(N2CCCC2)o1	n	u	n	28µM	45µM	n
COc1ccc(CN=Cc2[nH]c3ccc(Br)c(Cl)c3c2O)cc1	n	n	u	4µM	45µM	u
CC1CCCN(C(=O)/C(=C/c2ccco2)NC(=O)c2ccccc2)C1 (stereo not given)	n	x	n	45µM	n	n
c1ccc(CCCN2CCOCC2)cc1	n	n	u	50µM	u	20µM
SMILES	GLS inh	L3MBTL1 inh	HP1b binding inh	G9a inh	BAZ2B inh	JMJD2A Tudor
O=C(NCc1ccco1)c1ccc2c(c1)N(Cc1ccccc1)C(=O)CS2	n	x	n	n[12.7 µM]	u	n
CCN1CCN(c2ccc(S(=O)(=O)N3CCCCC3)cc2NC(=O)/C=C/c2ccc(F)cc2)CC1	n	n	n	1.26µM	n	n
O=C(CCNS(=O)(=O)c1ccc(Br)cc1)NCCc1ccccc1	n	x	n	n	n	n
O=C(COC(=O)c1ccccc1Nc1ccc(SC(F)F)cc1)NCc1ccco1	n	n	n	n	n	n
O=C(c1ccc2nc(N3CCOCC3)sc2c1)N1CCCC1	n	n	n	u	n	n
Cc1ccc(C(C)(C)c2ccc(C)cc2)cc1	n	x	x	n[12.7 µM]	x	x
C=CCSc1nnc(-c2cc3c(C(F)(F)F)nn(C)c3s2)n1C	n	n	n	71µM	n	n
CC1CCCN(C(=O)COC(=O)c2ccc3[nH]c4c(c3c2)CCCC4)C1 (stereo not given)	n	n	n	u	50µM	n
N#Cc1c2ccc(O)cc2n2ccccc12	11µM	n	n	4µM	n	n
COc1ccc(-n2c(/C=C/c3cc(OC)c(OC)cc3OC)nc3cc4ccccc4cc3c2=O)cc1Cl	n	x	n	n	28µM	u
COc1cc(CN2CCc3ccc(NC(=O)CCc4ccccc4OC)cc3C2)ccc1O	n	x	n	45µM	n	u
O=C(/C=C/c1ccncc1)c1ccc2c(c1)OCCO2	n	n	n	50µM	n	n
Cc1ccc(OCC(=O)Nc2ccc3nc(SCCOc4ccccc4)sc3c2)cc1	n	x	n	n	n	n
O=C(c1cc(C(F)(F)F)cc(C(F)(F)F)c1)N1CCC2(CCCN(c3ccncc3)C2)CC1	x	x	x	n[12.7 µM]	x	x
Cc1cccc(CNc2ccnc(-c3ccccc3C(F)(F)F)n2)c1	x	x	x	n[0.501 µM]	x	x
COc1cccc(N(CC(=O)N2CCN(c3ccccc3OC)CC2)S(C)(=O)=O)c1	n	x	n	79µM	n	n
CCn1c(=O)cc(SCC(=O)NCCc2cccc(C)c2)c2ccccc21	n	x	n	n	n	n
COCCNCC(=O)Nc1ccc(C)c(S(=O)(=O)N2CCCCC2)c1	n	n	u	8.91µM	x	35.5µM
Cc1ccc(S(=O)(=O)N(C)/N=C/c2ccc(C(=O)O)cc2)cc1	n	x	n	45µM	n	n
COc1ccccc1N1C(=O)CC(N(O)c2ccccc2)C1=O (stereo not given)	1.3µM	n	n	u	n	n
O=C(Nc1ccc2ccccc2c1)c1cccc2ccccc12	n	x	n	x	x	n
COc1ccc(-c2noc(-c3nnn(-c4cc(C)ccc4C)c3N)n2)cc1	n	x	n	n	n	n
Cc1ccc(NC(=O)CN2C(=O)/C(=C3\SC(=S)N(C4CCS(=O)(=O)C4)C3=O)c3ccccc32)cc1 (stereo not given)	n	n	n	50.1µM	n	n
C/C=C/c1ccc(O)c(OC)c1	n	n	u	10µM!	u	n
COc1ccc(OC)c(N)c1	n	n	u	32µM	50µM	u
